# Unmarked numbers belong to inactive results. Inconclusive results are not listed. A call without a number means that no potency is given here. Activity calls are given as the source filed them. Calls follow the shape of the dose curve; as a rule, active = well fitted curve in the direction sought with a large enough effect; inconclusive = small, poorly fitted or top-dose-only effect, or another doubt; inactive = no such curve, though single readings can be large; an effect the other way counts as inactive or inconclusive.
# Legend:
# [1] = tested on: Zika virus NS2B-NS3 protease (unlinked complex); assay: Primary screen GU Rhodamine qHTS for Zika virus inhibitors: Unlinked NS2B-NS3 protease assay (AID 1347159); also: nearly all actives have a fitted effect of over 60% in size; also: potency is read from the fitted curve at half-maximal effect
# Outline: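 Percent inhibition derives from the 15-min fluorescence change (ex 480, em 540 nm), normalized to no-enzyme and no-inhibitor wells. Reactions contained 25 nM NS2B-NS3 complex and 1.5 microM substrate in 10 mM Tris-HCl pH 8.0.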
# [2] = tested on: Zika virus NS2B-NS3 protease (linked construct); assay: Primary screen NINDS Rhodamine qHTS for Zika virus inhibitors (AID 1347160); also: nearly all actives have a fitted effect of over 55% in size; also: potency is read from the fitted curve at half-maximal effect
# Outline: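 In 10 mM Tris-HCl pH 8.0 containing 0.01% Tween 20, linked NS2B-NS3 protease (25 nM final) is exposed to test compounds for 15 min. Cleavage of 1.5 microM Rhodamine110 substrate is tracked by fluorescence over 15 min.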
# [3] = molecular target: Calcium and integrin-binding protein 1 (Homo sapiens) (UniProt Q99828); assay: Primary qHTS for Identification of Calcium Integrin Binding Protein 1 (CIB1) Competitor (AID 1508620);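 also: GST tagged CIB1 binding a fluorescein labelled alphaIIb integrin peptide tracer; top concentration of the series differs between compounds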
# Outline: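 Fluorescence polarization competition: CIB1-GST (1 uM final) preincubated with compound 15 min at room temperature, then FITC-labeled alphaIIb peptide (100 nM final) added for another 15 min. Polarization read at Ex 480/Em 540.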
# [4] = Primary qHTS for inhibitors of nuclear receptor binding SET domain protein 2 (NSD2) in an isogenic RCH-ACV NSD2 p.E1099K mutant (9B) (AID 1645876); also: nearly all actives have a fitted effect of over 70% in size; also: potency is read from the fitted curve at half-maximal effect
# [5] = Primary qHTS for inhibitors of nuclear receptor binding SET domain protein 2 (NSD2) in an RCH-ACV wild type WT cells (2C) (AID 1645877); also: nearly all actives have a fitted effect of over 70% in size; also: potency is read from the fitted curve at half-maximal effect
# [6] = molecular target: Glutathione peroxidase 1 (Homo sapiens) (UniProt P07203); assay: Primary qHTS Assay for Inhibitors of Recombinant Selenoprotein Glutathione Peroxidase 1 (GPX1) (AID 1845191); also: nearly all actives have a fitted effect of over 65% in size
# Outline: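 Recombinant GPX1 (10 nM final) was preincubated with compound for 30 min at room temperature, then reacted with 1 mM GSH, 0.5 mM CHP, 0.5 mM NADPH and 100 nM glutathione reductase; NADPH fluorescence (340/450 nm) was read at 0 and 15 min.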
# [7] = molecular target: Phospholipid hydroperoxide glutathione peroxidase GPX4 (Homo sapiens) (UniProt P36969); assay: Primary qHTS Assay for Inhibitors of Recombinant Selenoprotein Glutathione Peroxidase 4 (GPX4) (AID 1845192); also: nearly all actives have a fitted effect of over 65% in size
# Outline: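 GR-coupled readout: 100 nM GR, 1 mM GSH, 0.5 mM NADPH; NADPH fluorescence (ex 340/em 450 nm) read at t=0 and after 15 min RT. GPX4 200 nM, preincubated 30 min with compound; substrate 0.5 mM CHP.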
# [8] = molecular target: Luciferin 4-monooxygenase (Photinus pyralis) (UniProt P08659); assay: Primary firefly luciferase (FLuc) qHTS assay for identification of artifact compounds. (AID 1845220); settings: outcome: dose series up to 54.1 µM unless noted; also: nearly all actives have a fitted effect of over 60% in size
# Outline: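 In this counter-screen for luciferase artifacts, test compounds met substrate (10 uM each luciferin and ATP) before 10 nM enzyme started the reaction. Light output was measured 5 min later.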
# [9] = Primary fluorescence-based thiol-reactive (MSTI) qHTS assay for identification of artifact compounds. (AID 1845221);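 also: thiol-reactive compounds lower the probe fluorescence signal; nearly all actives have a fitted effect of over 65% in size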
# Outline: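 Compounds were incubated 1 h at room temperature in the dark with the MSTI probe (4 uM) in PBS pH 7.4, 2% DMSO. Signals were normalized between Acetyl-MSTI and MSTI.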
# [10] = tested on: Nanoluciferase (engineered Oplophorus gracilirostris luciferase); assay: Primary Nanoluciferase (NLuc) qHTS assay for identification of artifact compounds. (AID 1845222); also: potency is read from the fitted curve at half-maximal effect;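 as to activity, negative = inhibition: NLuc secreted into diluted conditioned medium of S16 cells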
# Outline: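 Using secreted nanoluciferase in S16 culture medium (0.22 um filtered, 1:55 dilution), compounds were preincubated 15 min at RT. Signal was generated with Nano-Glo reagent (1:100) over 5 min.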
# [11] = Primary redox qHTS assay for identification of artifact compounds. (AID 1845223)
# Outline: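 Amplex Red (25 uM) and HRP (250 mU/mL) in HBSS, with compounds for 15 min, then 250 uM DTT for 30 min, room temperature, dark. Fluorescence 525/598 nm read; normalized to DMSO and 10 uM DA3003; Hill fit.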
# [12] = tested on: HaCat; assay: Cytotoxic Profiling of Annotated Libraries Using Quantitative High-Throughput Screening (AID 1296008); settings: Five cell lines viability, CellTiter-Glo ATP luminescence, 48-72 h; max response: stronger effect = lower value; also: nearly all actives have a fitted effect of over 60% in size; also: potency is read from the fitted curve at half-maximal effect
# Outline: (§1)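 Compounds were pin-transferred onto cells and incubated 48 or 72 hr at 37 degree Celsius, 95% humidity. CellTiter-Glo was added, plates sat 10 min at room temperature, then ATP-coupled luminescence was imaged as the viability read-out.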
# [13] = tested on: CASKI; assay: Primary qHTS to identify gynecologic anti-cancer compounds using libraries of approved drugs and bioactive compounds (AID 1345084); settings: Gynecologic cancer cell panel viability, ATPlite luminescence, 48 h; series mostly up to 57.5 µM; also: nearly all actives have a fitted effect of over 55% in size; also: potency is read from the fitted curve at half-maximal effect
# Outline: (§2)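 Luminescence from the ATPlite ATP-monitoring reagent indicates viable cell number; lower signal means cytotoxicity. Cells received compound 16 h after seeding and were exposed for 48 h across five concentrations.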
# [14] = tested on: JEG-3; assay: as above; settings: Gynecologic cancer cell panel viability, ATPlite luminescence, 48 h; series mostly up to 57.5 µM
# Outline: as §2
# [15] = tested on: OV90; assay: as above; settings: Gynecologic cancer cell panel viability, ATPlite luminescence, 48 h; series mostly up to 57.5 µM
# Outline: as §2
# [16] = P-glycoprotein substrates identified in KB-8-5-11 adenocarcinoma cell line, qHTS therapeutic library screen (AID 1346987); also: nearly all actives have a fitted effect of over 65% in size; also: potency is read from the fitted curve at half-maximal effect
# Outline: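 P-gp-mediated resistance screen: KB-8-5-11 cells treated 72 h with compounds in dose-response. CellTiter-Glo viability.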
# [17] = tested on: KB-3-1; assay: Cytotoxic Profiling of Annotated Libraries Using Quantitative High-Throughput Screening (AID 1296008); settings: Five cell lines viability, CellTiter-Glo ATP luminescence, 48-72 h; max response: stronger effect = lower value; also: nearly all actives have a fitted effect of over 60% in size; also: potency is read from the fitted curve at half-maximal effect
# Outline: as §1
# Phospholipid hydroperoxide glutathione peroxidase GPX4 (Homo sapiens), sequence (P36969 whole entry, looked up): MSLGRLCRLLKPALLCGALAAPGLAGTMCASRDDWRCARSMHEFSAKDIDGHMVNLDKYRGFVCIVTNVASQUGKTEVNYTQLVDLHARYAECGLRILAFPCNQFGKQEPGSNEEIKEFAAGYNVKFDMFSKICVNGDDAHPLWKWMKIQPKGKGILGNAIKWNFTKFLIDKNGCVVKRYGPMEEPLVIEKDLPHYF
# Glutathione peroxidase 1 (Homo sapiens), sequence (P07203 whole entry, looked up): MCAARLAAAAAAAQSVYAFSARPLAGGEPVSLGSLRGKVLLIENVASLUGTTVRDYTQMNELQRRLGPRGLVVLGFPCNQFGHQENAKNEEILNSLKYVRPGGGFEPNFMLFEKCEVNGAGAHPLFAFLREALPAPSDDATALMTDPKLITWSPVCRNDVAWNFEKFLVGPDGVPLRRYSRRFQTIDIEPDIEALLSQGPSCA
# Calcium and integrin-binding protein 1 (Homo sapiens), sequence (Q99828 whole entry, looked up): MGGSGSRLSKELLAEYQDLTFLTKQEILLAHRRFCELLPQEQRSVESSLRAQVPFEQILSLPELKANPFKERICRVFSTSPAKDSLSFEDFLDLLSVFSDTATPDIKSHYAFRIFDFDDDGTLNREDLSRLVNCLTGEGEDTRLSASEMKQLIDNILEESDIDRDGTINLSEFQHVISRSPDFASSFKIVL
compound,measurement,setting,value
CN(CC[C@H](N)CC(=O)N[C@H]1C=C[C@@H](n2ccc(N)nc2=O)O[C@@H]1C(=O)O)C(=N)N,"activity change, negative = inhibition",[1],11.2% [at 19.1 µM]
same,"activity change, negative = inhibition",[2],10.8% [at 10.7 µM]
same,Potency,[3],inactive
same,"activity change, negative = viability loss",[4],-2.6% [at 9.23 µM]
same,"activity change, negative = cell killing",[5],0.799% [at 9.23 µM]
same,"activity, negative = inhibition",[6],-3.97% [at 9.52 µM]
same,outcome,[7],inactive [at 9.73 µM]
same,outcome,[8],inactive [at 11.6 µM]
same,"activity change, negative = thiol reactive",[9],-6.62% [at 11.5 µM]
same,"activity, negative = inhibition",[10],0% [at 11.6 µM]
same,redox activity (% of DA3003),[11],-9.15% [at 11.5 µM]
same,outcome,[12],inactive
same,"activity change, negative = cytotoxicity",[13],4.22% [at 11.6 µM]
same,"activity change, negative = cytotoxicity",[14],12.8% [at 11.6 µM]
same,"activity change, negative = cytotoxicity",[15],-7.37% [at 11.6 µM]
CC1CCCCCC(=O)c2c(O)cc(O)cc2CC(=O)O1 (stereo not drawn),Potency,[16],inactive
same,Potency,[1],inactive
same,Potency,[2],inactive
same,Potency,[3],inactive
same,Potency,[6],inactive
same,Potency,[7],inactive
same,outcome,[8],inactive
same,Potency,[9],inactive
same,Potency,[10],inactive
same,Potency,[11],inactive
same,outcome,[12],inactive
same,max response,[17],-18.6%
same,Potency,[13],inactive
same,Potency,[14],inactive
same,Potency,[15],inactive
N#Cc1ccccc1-c1cc(-c2ccccn2)cn(-c2ccccc2)c1=O,Potency,[2],inactive
same,Potency,[4],inactive
same,Potency,[5],inactive
same,Potency,[6],inactive
same,outcome,[8],inactive
same,Potency,[9],inactive
same,Potency,[10],10.7 µM (active)
same,Potency,[11],inactive
same,max response,[12],1.04%
same,max response,[17],-4.86%
same,Potency,[13],inactive
same,Potency,[14],inactive
same,Potency,[15],inactive
CC(C)=CCC[C@]1(C)C=Cc2c(O)c3c(c(CC=C(C)C)c2O1)O[C@]12C(=C[C@@H]4CC1C(C)(C)O[C@@]2(C/C=C(/C)C(=O)O)C4=O)C3=O,Potency,[16],4.11 µM (active)
same,Potency,[1],2.82 µM (active)
same,Potency,[2],2.82 µM (active)
same,Potency,[4],0.578 µM (active)
same,Potency,[5],0.365 µM (active)
same,outcome,[8],inactive
same,Potency,[10],inactive
same,Potency,[11],inactive
same,Potency,[12],4.61 µM (active)
same,Potency,[13],2.24 µM (active)
same,Potency,[14],3.98 µM (active)
same,Potency,[15],5.01 µM (active)
Cc1ccc(-n2nccn2)c(C(=O)N2CCN(c3nc4cc(Cl)ccc4o3)CCC2C)c1 (stereo not drawn),Potency,[1],inactive
same,Potency,[2],inactive
same,Potency,[4],16.3 µM (active)
same,Potency,[7],inactive
same,outcome,[8],inactive
same,Potency,[9],inactive
same,Potency,[10],inactive
same,outcome,[12],inactive
same,Potency,[13],inactive
same,Potency,[14],inactive
same,Potency,[15],inactive
CCCCn1cc(C(=O)c2cccc3ccccc23)c2ccccc21,Potency,[16],inactive
same,Potency,[1],inactive
same,Potency,[2],inactive
same,Potency,[3],inactive
same,Potency,[4],inactive
same,Potency,[5],inactive
same,Potency,[6],inactive
same,Potency,[7],inactive
same,outcome,[8],inactive
same,Potency,[9],inactive
same,Potency,[10],inactive
same,Potency,[11],inactive
same,outcome,[12],inactive
same,max response,[17],-16.1%
same,Potency,[13],inactive
same,Potency,[14],inactive
same,Potency,[15],inactive
Cc1sc2c(c1C)C(c1ccc(Cl)cc1)=NC(CC(=O)OC(C)(C)C)c1nnc(C)n1-2 (stereo not drawn),Potency,[16],1.16 µM (active)
same,Potency,[2],inactive
same,Potency,[3],inactive
same,Potency,[4],0.183 µM (active)
same,Potency,[5],0.129 µM (active)
same,Potency,[7],inactive
same,outcome,[8],inactive
same,Potency,[9],inactive
same,Potency,[10],inactive
same,Potency,[11],inactive
same,Potency,[14],inactive
same,Potency,[15],inactive
C/C(=C\c1csc(C)n1)[C@@H]1C[C@@H]2O[C@@H]2CCC[C@H](C)[C@H](O)[C@@H](C)C(=O)C(C)(C)[C@@H](O)CC(=O)O1,Potency,[16],0.0058 µM (active)
same,Potency,[1],inactive
same,Potency,[2],inactive
same,Potency,[3],inactive
same,Potency,[4],0.0372 µM (active)
same,Potency,[5],0.0263 µM (active)
same,Potency,[6],inactive
same,Potency,[7],inactive
same,outcome,[8],inactive
same,Potency,[9],inactive
same,Potency,[10],inactive
same,Potency,[11],inactive
same,Potency,[17],0.0082 µM (active)
same,Potency,[14],inactive
same,Potency,[15],inactive
OC(CNc1ccccc1)Cn1c2ccc(Br)cc2c2cc(Br)ccc21 (stereo not drawn),Potency,[6],inactive
same,Potency,[7],inactive
same,outcome,[8],inactive
same,Potency,[10],inactive
same,Potency,[11],inactive
same,max response,[12],-16%
same,max response,[17],-15.3%
same,Potency,[14],inactive
same,Potency,[15],inactive
CC(=O)OC[C@]12C[C@H](OC(C)=O)C(C)=C[C@H]1O[C@@H]1[C@H](O)[C@@H](O)[C@@]2(C)[C@]12CO2,Potency,[16],0.904 µM (active)
same,Potency,[1],inactive
same,Potency,[2],inactive
same,Potency,[3],inactive
same,Potency,[4],0.101 µM (active)
same,Potency,[5],0.0898 µM (active)
same,Potency,[6],inactive
same,outcome,[8],inactive
same,Potency,[9],inactive
same,Potency,[10],inactive
same,Potency,[11],inactive
same,Potency,[12],1.28 µM (active)
same,Potency,[17],0.18 µM (active)
same,Potency,[13],1.41 µM (active)
same,Potency,[14],5.62 µM (active)
same,Potency,[15],3.16 µM (active)
COc1ccc(C23CCC(=O)C=C2N(C)CC3)cc1OC (stereo not drawn),Potency,[16],inactive
same,Potency,[1],inactive
same,Potency,[2],inactive
same,Potency,[3],inactive
same,Potency,[4],inactive
same,Potency,[5],inactive
same,Potency,[6],inactive
same,Potency,[7],inactive
same,outcome,[8],inactive
same,Potency,[9],inactive
same,Potency,[10],inactive
same,Potency,[11],inactive
same,max response,[17],-13%
same,Potency,[15],inactive
C[C@]12CC[C@H](OC3OC(CO)C(O)C(O)C3OC3OC(CO)C(O)C(O)C3O)C[C@@H]1CC[C@@H]1C2CC[C@]2(C)[C@@H](C3=CC(=O)OC3)CC[C@]12O (stereo partly drawn),Potency,[2],inactive
same,Potency,[3],inactive
same,Potency,[4],4.3 µM (active)
same,Potency,[6],inactive
same,Potency,[7],inactive
same,outcome,[8],inactive
same,Potency,[9],inactive
same,Potency,[10],inactive
same,Potency,[11],inactive
same,max response,[12],-2.72%
same,max response,[17],6.08%
same,Potency,[13],inactive
same,Potency,[14],inactive
same,Potency,[15],inactive

# — PubChem BioAssay (NCATS)
